These results are taken from the supplement of paper PMC10981050.

“And” between values parts separate entries of the source, which are not always exact repeats. Equal entries are not always repeated. Structures can show the parent of a compound that is named as a salt.

Assay in all cases: cell viability relative to vehicle control; higher = less cytotoxic
Details in all cases: 10 µM

In one test the test system is K562. In short, it runs like this: (§1)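 Four leukaemia lines, as CRISPR-edited mutant clones and isogenic wild-type clones, were tested against Selleck bioactive, kinase and epigenetic probe libraries after removal of identity-inconsistent compounds. Cells were exposed to a single 10 µM dose for 48 h, and CellTiter-Glo luminescence was then read. Viability was calculated relative to the on-plate vehicle control.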

The next test deals with MARIMO. The method in brief: as §1
A further test relates to MOLM14. In short, it runs like this:
as §1

The subject of another test is OCI-AML2. In short, it runs like this:
as §1

For `Cc1cc(C)c(CN2CCc3c(Cl)cc(-c4c(C)noc4C)c(Cl)c3C2=O)c(=O)[nH]1`, the cell viability – broadly, a read-out of living cells in per cent, often relative to untreated cells – is 78.7% and 87.1% with K562 (SRSF2 genotype: SRSF2 P95H/wt); 87.5% in the test with K562 (SRSF2 genotype: SRSF2 wt/wt); 74.8% with MARIMO (SRSF2 genotype: SRSF2 P95H/wt); 65.4% with MARIMO (SRSF2 genotype: SRSF2 wt/wt); 77.6% with MOLM14 (SRSF2 genotype: SRSF2 P95H/wt); 79.8% with MOLM14 (SRSF2 genotype: SRSF2 wt/wt). Further, the cell viability is 77.4% in the test on OCI-AML2 (SRSF2 genotype: P95H/wt) and 86.5% in the test on OCI-AML2 (SRSF2 genotype: wt/wt).

As for `CCCNCC(O)COc1ccccc1C(=O)CCc1ccccc1` (stereo not given) [Propafenone HCl], the cell viability in the test with K562 (SRSF2 genotype: SRSF2 P95H/wt) was 78.7% and 84.2%; with K562 (SRSF2 genotype: SRSF2 wt/wt) it was 79.2%; with MARIMO (SRSF2 genotype: SRSF2 P95H/wt), 66.1%; in the test with MARIMO (SRSF2 genotype: SRSF2 wt/wt), 70.5%; with MOLM14 (SRSF2 genotype: SRSF2 P95H/wt), 73.2%; in the test with MOLM14 (SRSF2 genotype: SRSF2 wt/wt) it was 81.2%. The cell viability with OCI-AML2 (SRSF2 genotype: P95H/wt) amounted to 68.3%; in the test on OCI-AML2 (SRSF2 genotype: wt/wt), 68%.

Turning to `O=C(O)c1cc(C(F)(F)F)ccc1N1CC[C@H](OCc2ccccn2)C1`, the cell viability in the test on K562 (SRSF2 genotype: SRSF2 P95H/wt) is 107% and 109%; in the test with K562 (SRSF2 genotype: SRSF2 wt/wt), 100%; in the test on MARIMO (SRSF2 genotype: SRSF2 P95H/wt), 114%; in the test with MARIMO (SRSF2 genotype: SRSF2 wt/wt), 113%; in the test on MOLM14 (SRSF2 genotype: SRSF2 P95H/wt), 102%; in the test with MOLM14 (SRSF2 genotype: SRSF2 wt/wt), 102%. Further, the cell viability in the test on OCI-AML2 (SRSF2 genotype: P95H/wt) is 106%; in the test with OCI-AML2 (SRSF2 genotype: wt/wt) it was 104%.

In the case of `Cc1cc(-n2c(=O)[nH]c(=O)n(C)c2=O)ccc1Oc1ccc(SC(F)(F)F)cc1` [Toltrazuril], the cell viability in the test with K562 (SRSF2 genotype: SRSF2 P95H/wt) was 105% and 104%; with K562 (SRSF2 genotype: SRSF2 wt/wt), 103%; with MARIMO (SRSF2 genotype: SRSF2 P95H/wt), 107%; in the test on MARIMO (SRSF2 genotype: SRSF2 wt/wt), 109%; in the test with MOLM14 (SRSF2 genotype: SRSF2 P95H/wt), 99.7%; in the test on MOLM14 (SRSF2 genotype: SRSF2 wt/wt), 101%. The cell viability came out at 105% in the test on OCI-AML2 (SRSF2 genotype: P95H/wt) and 104% in the test on OCI-AML2 (SRSF2 genotype: wt/wt).

On to `CNC[C@H](O)c1ccc(O)c(O)c1` [Epinephrine bitartrate (Adrenalinium)], for which the cell viability in the test with K562 (SRSF2 genotype: SRSF2 P95H/wt) was 97.4% and 94.9%; in the test on K562 (SRSF2 genotype: SRSF2 wt/wt) it was 94%; in the test on MARIMO (SRSF2 genotype: SRSF2 P95H/wt), 102%; in the test on MARIMO (SRSF2 genotype: SRSF2 wt/wt) it was 108%; in the test with MOLM14 (SRSF2 genotype: SRSF2 P95H/wt), 84.5%; in the test with MOLM14 (SRSF2 genotype: SRSF2 wt/wt), 97.6%. Also, the cell viability turned out to be 102% with OCI-AML2 (SRSF2 genotype: P95H/wt) and 112% in the test with OCI-AML2 (SRSF2 genotype: wt/wt).

In the case of `C[C@H](Cn1cnc2c(N)ncnc21)OCP(=O)(O)O` [Tenofovir (Viread)], the cell viability in the test with K562 (SRSF2 genotype: SRSF2 P95H/wt) is 101%; in the test with K562 (SRSF2 genotype: SRSF2 wt/wt), 98.5%; with MARIMO (SRSF2 genotype: SRSF2 P95H/wt), 97.2%; in the test with MARIMO (SRSF2 genotype: SRSF2 wt/wt) it was 101%; in the test on MOLM14 (SRSF2 genotype: SRSF2 P95H/wt), 105%; in the test with MOLM14 (SRSF2 genotype: SRSF2 wt/wt), 98.3%. Moreover, the cell viability in the test on OCI-AML2 (SRSF2 genotype: P95H/wt) is 106%; in the test with OCI-AML2 (SRSF2 genotype: wt/wt), 109%.

Take `NC1(Cc2ccc(Cl)cc2)CCN(c2ncnc3[nH]ccc23)CC1`: the cell viability with K562 (SRSF2 genotype: SRSF2 P95H/wt) is 55.4% and 60.1%; in the test on K562 (SRSF2 genotype: SRSF2 wt/wt), 50.8%; in the test on MARIMO (SRSF2 genotype: SRSF2 P95H/wt) it was 36.5%; with MARIMO (SRSF2 genotype: SRSF2 wt/wt) it was 35.1%; with MOLM14 (SRSF2 genotype: SRSF2 P95H/wt) it was 17.7%; with MOLM14 (SRSF2 genotype: SRSF2 wt/wt) it was 17%. The cell viability in the test on OCI-AML2 (SRSF2 genotype: P95H/wt) was 35.3%; in the test on OCI-AML2 (SRSF2 genotype: wt/wt), 30.9%.

For the molecule `COc1cc(C)c(/C=C/C(C)=C/C=C/C(C)=C/C(=O)O)c(C)c1C` [Acitretin], the cell viability in the test on K562 (SRSF2 genotype: SRSF2 P95H/wt) is 87% and 91.6%; in the test with K562 (SRSF2 genotype: SRSF2 wt/wt), 90%; in the test with MARIMO (SRSF2 genotype: SRSF2 P95H/wt), 79.1%; in the test with MARIMO (SRSF2 genotype: SRSF2 wt/wt), 88.1%; with MOLM14 (SRSF2 genotype: SRSF2 P95H/wt) it was 87.4%; with MOLM14 (SRSF2 genotype: SRSF2 wt/wt) it was 89.2%. The cell viability came out at 32.6% in the test on OCI-AML2 (SRSF2 genotype: P95H/wt) and 52% in the test with OCI-AML2 (SRSF2 genotype: wt/wt).

For the molecule `O=C(c1ccc(OCCN2CCCCC2)cc1)c1c(-c2ccc(O)cc2)sc2cc(O)ccc12` [Evista (Raloxifene Hydrochloride)], the cell viability is 75.3% and 80.4% with K562 (SRSF2 genotype: SRSF2 P95H/wt); 81.3% with K562 (SRSF2 genotype: SRSF2 wt/wt); 79.3% in the test on MARIMO (SRSF2 genotype: SRSF2 P95H/wt); 77.8% in the test on MARIMO (SRSF2 genotype: SRSF2 wt/wt); 76.2% with MOLM14 (SRSF2 genotype: SRSF2 P95H/wt); 81.3% in the test on MOLM14 (SRSF2 genotype: SRSF2 wt/wt). The figures for the cell viability in the test with OCI-AML2 (SRSF2 genotype: P95H/wt) and in the test on OCI-AML2 (SRSF2 genotype: wt/wt) were 82.7% and 77.2%, respectively.

On to `C[C@@H]1CCCC2=CC(=O)[C@@H]3[C@@H](C3(C)C)[C@]21C` [Aristolone], for which the cell viability in the test with K562 (SRSF2 genotype: SRSF2 P95H/wt) was 107% and 96.8%; in the test with K562 (SRSF2 genotype: SRSF2 wt/wt), 101%; in the test with MARIMO (SRSF2 genotype: SRSF2 P95H/wt) it was 95.8%; with MARIMO (SRSF2 genotype: SRSF2 wt/wt), 103%; with MOLM14 (SRSF2 genotype: SRSF2 P95H/wt), 112%; with MOLM14 (SRSF2 genotype: SRSF2 wt/wt), 99%. Moreover, the cell viability in the test with OCI-AML2 (SRSF2 genotype: P95H/wt) stood at 98.3%; in the test on OCI-AML2 (SRSF2 genotype: wt/wt) it was 109%.
